Results published in PubChem BioAssay (NCATS).
Results filed as inconclusive are left out. Calls of active or inactive are those of the source. Calls come from the whole dose curve; as a rule, active = well fitted curve in the direction sought with a large enough effect; inconclusive = small, poorly fitted or top-dose-only effect, or another doubt; inactive = no such curve, though single readings can be large; an effect the other way counts as inactive or inconclusive.

Tests used:
[1] = target: Lysine-specific demethylase 5B (Homo sapiens) (UniProt Q9UGL1); experiment: Optimization screen for KDM5B Histone Demethylases FDH coupled qHTS against the LOPAC library (AID 1347166); note: 0% is about no effect
Lysine-specific demethylase 5B (Homo sapiens), sequence (Q9UGL1 whole entry, looked up): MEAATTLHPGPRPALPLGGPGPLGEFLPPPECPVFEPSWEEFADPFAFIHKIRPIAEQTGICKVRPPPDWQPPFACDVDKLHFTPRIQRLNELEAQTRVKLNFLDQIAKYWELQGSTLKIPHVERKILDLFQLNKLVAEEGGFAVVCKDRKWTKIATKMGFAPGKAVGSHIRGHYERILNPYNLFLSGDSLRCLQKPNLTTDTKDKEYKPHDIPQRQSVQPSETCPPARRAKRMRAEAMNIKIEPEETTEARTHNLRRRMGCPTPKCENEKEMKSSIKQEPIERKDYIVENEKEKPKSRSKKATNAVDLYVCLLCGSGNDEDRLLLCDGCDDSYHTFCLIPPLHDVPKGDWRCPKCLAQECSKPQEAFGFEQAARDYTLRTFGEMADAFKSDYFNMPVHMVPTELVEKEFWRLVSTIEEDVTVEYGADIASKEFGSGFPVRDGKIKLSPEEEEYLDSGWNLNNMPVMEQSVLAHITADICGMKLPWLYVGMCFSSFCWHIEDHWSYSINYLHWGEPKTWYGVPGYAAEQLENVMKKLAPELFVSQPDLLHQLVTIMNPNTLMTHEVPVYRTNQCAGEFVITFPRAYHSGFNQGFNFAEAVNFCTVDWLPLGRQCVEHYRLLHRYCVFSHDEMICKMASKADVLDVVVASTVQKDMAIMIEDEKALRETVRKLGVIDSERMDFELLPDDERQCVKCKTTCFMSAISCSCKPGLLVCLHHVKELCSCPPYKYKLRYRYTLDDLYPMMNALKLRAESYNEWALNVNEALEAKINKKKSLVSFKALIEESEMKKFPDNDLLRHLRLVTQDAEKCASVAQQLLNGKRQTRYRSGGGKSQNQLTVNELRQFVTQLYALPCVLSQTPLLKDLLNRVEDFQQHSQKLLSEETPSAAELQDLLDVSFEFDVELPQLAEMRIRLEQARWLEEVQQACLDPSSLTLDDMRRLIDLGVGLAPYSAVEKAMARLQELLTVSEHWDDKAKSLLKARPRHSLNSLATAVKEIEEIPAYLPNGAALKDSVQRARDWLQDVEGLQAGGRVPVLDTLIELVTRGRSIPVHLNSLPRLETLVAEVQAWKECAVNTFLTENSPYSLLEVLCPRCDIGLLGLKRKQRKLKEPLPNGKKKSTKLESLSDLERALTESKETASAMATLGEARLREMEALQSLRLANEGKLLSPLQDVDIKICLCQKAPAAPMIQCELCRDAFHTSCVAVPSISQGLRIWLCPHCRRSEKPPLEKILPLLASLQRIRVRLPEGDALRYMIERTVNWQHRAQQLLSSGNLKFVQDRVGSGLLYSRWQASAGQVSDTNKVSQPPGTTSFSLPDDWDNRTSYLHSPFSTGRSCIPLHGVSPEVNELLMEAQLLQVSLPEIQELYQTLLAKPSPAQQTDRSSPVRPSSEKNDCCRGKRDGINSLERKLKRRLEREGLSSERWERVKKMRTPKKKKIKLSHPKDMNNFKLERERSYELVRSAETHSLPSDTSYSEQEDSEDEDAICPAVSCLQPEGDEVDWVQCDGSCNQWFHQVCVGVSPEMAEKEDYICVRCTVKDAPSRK
Summary of the method: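 KDM5BDeltaAP (200nM final) in 50mM HEPES pH 7.5, 0.01% Tween-20 was preincubated with compound for 10 min at room temperature. A substrate mix of 12.5uM H3K4Me3, 25uM a-ketoglutarate, ascorbate, Fe2+, NAD+ and formaldehyde dehydrogenase was then added. NADH fluorescence (340/450 nm) was read initially and after 30 min.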

[2] = qHTS to identify inhibitors of the type 1 interferon - major histocompatibility complex class I in skeletal muscle: primary screen against the NCATS LOPAC collection (AID 1347405);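 note: human myoblasts with HiBiT tag on endogenous HLA-B stimulated by IFN-beta; lytic HiBiT luminescence reporting HLA-B protein level; % is set by controls: 0 for no effect and ±100 for the full control effect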
Summary of the method: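 IFN-beta-stimulated (4 ng/ml) HLA-B HiBiT knock-in myoblasts, compound-treated 24 hrs up to 46 uM final; signal via LgBiT complementation and furimazine luminescence.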

[3] = qHTS to identify inhibitors of the type 1 interferon - major histocompatibility complex class I in skeletal muscle: primary screen against the NCATS Pharmaceutical Collection (AID 1347407);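 note: luminescence of HiBiT knocked into endogenous HLA-B as interferon-induced MHC class I level; % is set by controls: 0 for no effect and ±100 for the full control effect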
Summary of the method: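 A qHTS format is used: 8-point, 1:5 compound series with 46 uM top final concentration, applied alongside 4 ng/ml IFN-beta to HLA-B*08:01-HiBiT knock-in myoblasts. Luminescence is measured after 24 h treatment.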

[4] = qHTS for inhibitors of adenylyl cyclases using a fission yeast platform: a pilot screen against the NCATS LOPAC library (AID 1347410);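 note: plate controls were DMSO vehicle for no effect and DPI positive control for full effect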
Summary of the method: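 Inhibition of GNAS-stimulated AC9 activity in S. pombe was inferred from derepression of a PKA-repressed fbp1-GFP reporter, measured as cytometric fluorescence after 18 h at 30C with compounds at up to 57 µM.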

[5] = qHTS to identify inhibitors of the type 1 interferon - major histocompatibility complex class I in skeletal muscle: primary screen against the NCATS Mechanism Interrogation Plate v5.0 (MIPE) Libary (AID 1347411);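 note: plate controls were vehicle for no effect and reference inhibitor for full effect; nearly all actives have a fitted effect of over 65% in size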
Summary of the method: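 IFN-beta-driven (4 ng/ml) HLA-B-HiBit expression in CRISPR-tagged C25cl48 myoblasts; compounds 11-pt, 1:3, max 46 uM, 24 hr exposure; lytic NanoLuc complementation luminescence.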

[6] = target: Protein phosphatase 1D (Homo sapiens) (UniProt O15297); experiment: RapidFire Mass Spectrometry qHTS Assay for Modulators of WT P53-Induced Phosphatase 1 (WIP1) (AID 1347424);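 note: amount of dephosphorylated VEPPL-S-QETFS peptide product formed by WIP1; series mostly up to about 63 µM; plate controls were DMSO wells for no effect and GSK830371 inhibitor control at 10 µM for full effect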
Protein phosphatase 1D (Homo sapiens), sequence (O15297 whole entry, looked up): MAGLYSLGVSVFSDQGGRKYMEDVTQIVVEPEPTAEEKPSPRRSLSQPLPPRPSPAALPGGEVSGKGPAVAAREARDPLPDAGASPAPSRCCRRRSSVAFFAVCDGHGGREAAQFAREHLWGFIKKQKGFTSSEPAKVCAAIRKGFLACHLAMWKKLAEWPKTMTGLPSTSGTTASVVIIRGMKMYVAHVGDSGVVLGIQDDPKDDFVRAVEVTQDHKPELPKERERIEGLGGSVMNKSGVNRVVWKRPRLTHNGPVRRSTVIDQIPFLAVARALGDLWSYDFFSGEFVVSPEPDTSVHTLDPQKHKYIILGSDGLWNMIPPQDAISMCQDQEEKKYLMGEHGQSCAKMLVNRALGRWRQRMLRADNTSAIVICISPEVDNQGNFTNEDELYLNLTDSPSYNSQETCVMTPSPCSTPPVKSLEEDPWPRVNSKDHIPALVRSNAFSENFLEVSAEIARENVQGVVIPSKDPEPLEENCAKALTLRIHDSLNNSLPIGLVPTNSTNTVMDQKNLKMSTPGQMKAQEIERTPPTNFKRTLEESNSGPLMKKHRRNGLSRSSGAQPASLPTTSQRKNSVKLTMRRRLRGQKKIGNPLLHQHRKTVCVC
Summary of the method: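 RapidFire mass spectrometry measured dephosphorylated peptide after 5 min room-temperature reaction of 2 uM VEPPL-pS-QETFS with 10 nM WIP1 (50 mM Tris-HCl pH 7.5, 30 mM MgCl2, 0.1 mM EGTA, BSA), following 1 hr compound preincubation; 1 uM isotope-labelled product standard.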

[7] = target: Protein phosphatase 1D (Homo sapiens) (UniProt O15297); experiment: Rhodamine-PBP qHTS Assay for Modulators of WT P53-Induced Phosphatase 1 (WIP1) (AID 1347425); note: % of control where 0% means no effect
Summary of the method: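 5 nM WIP1 + 10 uM Rh-PBP, 50 mM Tris pH 7.5, 30 mM MgCl2, 1 mM TCEP, 0.1 mM EGTA, BSA; cpds pinned, 1 hr RT; + 10 uM phosphopeptide; fluorescence 1-min reads x 11 min; delta = f1 - f0.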

[8] = Validation qHTS assay for inhibitors of Activation Induced Cytidine Deaminase (AID): UDG Counterscreen signal (AID 1347427); note: 0% is about no effect
Summary of the method: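 Fluorescence at 560 nm excitation, 665 nm emission reports UDG signal after 250 mM NaOH (2x) addition and 30 min. Enzymes (AID 1 uM, UDG 2 U/mL, at 4/3x) preincubated 10 min with compound, then 4 h with 4x 250 nM DJC20/DJC23 substrate at room temperature.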

[9] = target: Single-stranded DNA cytosine deaminase (Homo sapiens) (UniProt Q9GZX7); experiment: Validation qHTS assay for inhibitors of Activation Induced Cytidine Deaminase (AID): AID signal (AID 1347429); note: % is set by controls: 0 for no effect and ±100 for the full control effect
Single-stranded DNA cytosine deaminase (Homo sapiens), sequence (Q9GZX7 whole entry, looked up): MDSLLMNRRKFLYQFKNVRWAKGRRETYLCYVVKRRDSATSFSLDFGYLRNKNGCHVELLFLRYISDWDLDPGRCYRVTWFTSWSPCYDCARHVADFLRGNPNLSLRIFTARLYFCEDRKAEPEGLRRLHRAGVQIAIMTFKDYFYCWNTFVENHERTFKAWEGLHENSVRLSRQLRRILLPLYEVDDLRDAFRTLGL
Summary of the method: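 Compounds (up to 114 uM final) are tested against AID plus UDG using DJC20/DJC23 FRET substrate. Reactions incubate 4 hr at room temperature, receive NaOH for 30 min, and are read at Ex 540/Em 590 nm.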

[10] = Primary qHTS for inhibitors of La Crosse Virus (LACV) - induced cell death in SH-SY5Y cells (AID 1508616);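 note: top concentration of the series differs between compounds; 0% = infected DMSO wells and 100% = uninfected DMSO wells; higher means more rescue of cells from virus-induced death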
Summary of the method: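 Screening measures cell viability in LACV-infected SH-SY5Y cultures. Compound was added before virus (0.01 MOI), and ATP was detected by luminescence 6 days later.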

[11] = target: Calcium and integrin-binding protein 1 (Homo sapiens) (UniProt Q99828); experiment: Validation qHTS for Identification of Calcium Integrin Binding protein 1 (CIB1) Competitor (AID 1508618); note: % is set by controls: 0 for no effect and ±100 for the full control effect
Calcium and integrin-binding protein 1 (Homo sapiens), sequence (Q99828 whole entry, looked up): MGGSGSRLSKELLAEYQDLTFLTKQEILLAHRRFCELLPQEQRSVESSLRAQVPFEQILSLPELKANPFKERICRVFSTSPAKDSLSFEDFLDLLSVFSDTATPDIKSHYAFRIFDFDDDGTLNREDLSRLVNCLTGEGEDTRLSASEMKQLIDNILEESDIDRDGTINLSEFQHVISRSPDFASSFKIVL
Summary of the method: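 Displacement of FITC-alphaIIb peptide (100 nM) from CIB1-GST (1 uM) is monitored by polarization in quantitative HTS format; buffer carries 5 mM CaCl2 and 125 mM NaCl at pH 7.4, incubations are at room temperature.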

[12] = target: Calcium and integrin-binding protein 1 (Homo sapiens) (UniProt Q99828); experiment: Primary qHTS for Identification of Calcium Integrin Binding Protein 1 (CIB1) Competitor (AID 1508620)
Summary of the method: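 CIB1-GST (1 uM final) and compound incubated 15 min at room temperature before adding FITC-alphaIIb peptide tracer (100 nM final). Competition for binding read by fluorescence polarization (ex 480, em 540) after another 15 min at room temperature.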

[13] = Confirmatory screen NINDS Rhodamine qHTS for Zika virus inhibitors (AID 1347161); note: nearly all actives have a fitted effect of over 60% in size; note: potency is the fitted concentration of half-maximal effect;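 for activity change, negative = inhibition: purified Zika NS2B-NS3 protease with linked NS2B cofactor domain and Rhodamine110 peptide substrate; series mostly up to about 110 µM; plate controls were no-inhibitor control for no effect and no-enzyme control for full effect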
Summary of the method: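 Single-chain NS2B-NS3 protease, 25 nM, pH 8.0; compounds preincubated 15 min. Activity: Rhodamine110 release from 1.5 microM substrate over 15 min, room temperature, data fitted to 4-parameter Hill.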

[14] = test system: Zika virus NS2B-NS3 protease (linked); experiment: 384 well plate NINDS AMC confirmatory qHTS for Zika virus inhibitors (AID 1347163);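 note: linked protease at 5 30 or 60 nM final depending on run; fluorescence of AMC released from Ac-VKTGKR-AMC peptide cleaved by the protease; top concentration of the series differs between compounds; 0% = no-inhibitor control and -100% = no-enzyme control; nearly all actives have a fitted effect of over 50% in size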
Summary of the method: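 Enzyme (5, 30 or 60 nM final) first met test compounds for ~15 min. The AMC-tagged peptide Ac-VKTGKR-AMC followed at 30 microM. Fluorescence was then recorded at 25 min and scaled against no-enzyme and no-inhibitor wells.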

[15] = test system: Zika virus NS2B-NS3 protease (linked construct); experiment: 384 well plate NINDS Rhodamine confirmatory qHTS for Zika virus inhibitors (AID 1347164);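 note: top concentration of the series differs between compounds; plate controls were no-inhibitor control for no effect and no-enzyme control for full effect; nearly all actives have a fitted effect of over 65% in size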
Summary of the method: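 Cleavage of Ac-LKRR-Rhodamine 110 (10 microM final) by linked protease (final 5, 30 or 60 nM) was followed as fluorescence at 485/538 nm after 25 min, room temperature, dark. Compounds preincubated ~15 min.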

[16] = Vero cells viability qHTS for Zika virus inhibitors (AID 1347167); note: % is set by controls: 0 for no effect and ±100 for the full control effect
Summary of the method: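 Luminescent ATP readout (CellTiter Glo) after 30 min at 37 degrees C gives viability; cells in DMEM + 4% FBS were treated 24 to 48 hours with compound, following overnight attachment.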

[17] = Tertiary RLuc qRT-PCR qHTS assay for Zika virus inhibitors (AID 1347169); note: top concentration of the series differs between compounds; % is set by controls: 0 for no effect and ±100 for the full control effect; nearly all actives have a fitted effect of over 55% in size
Summary of the method: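 Inhibition of ZIKV-RLuc replication in Vero cells, read as Renilla luminescence 1-1.5 hrs after live-cell substrate addition, following 48-72 hrs infection at MOI 1-2 in presence of compound.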

[18] = Counterscreen qHTS for small molecule stabilizers of the endoplasmic reticulum resident proteome: GLuc-NoTag assay (AID 1508627);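 note: SH-SY5Y cells given compound then 100 nM thapsigargin to empty ER calcium; series mostly up to about 76 µM; 0% = thapsigargin alone and -100% = DMSO vehicle control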
Summary of the method: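 Counterscreen line: SH-SY5Y-GLuc-NoTag cells, treated with compound 19 hr before a 4 hr, 100 nM thapsigargin calcium depletion. Secreted Gaussia luciferase in the medium was measured by luminescence after coelenterazine was added (0.07x final), with cells unlysed.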

[19] = Confirmatory qHTS for small molecule stabilizers of the endoplasmic reticulum resident proteome: Secreted ER Calcium Modulated Protein (SERCaMP) assay (AID 1508628);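 note: SH-SY5Y cells given compound 16 h then thapsigargin 100 nM for 4 h; series mostly up to about 76 µM; % is set by controls: 0 for no effect and ±100 for the full control effect; nearly all actives have a fitted effect of over 40% in size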
Summary of the method: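 GLuc-SERCaMP-expressing SH-SY5Y cells, pretreated 16 h with compound, are challenged with thapsigargin to empty ER calcium stores; after 4 h, coelenterazine is added directly to the medium and luminescence is imaged.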

CC(C[N+](C)(C)C)OC(N)=O (stereo unspecified)
inactive: outcome [1] | Potency [2] | outcome [3] | outcome [4] | Potency [5] | Potency [6] | outcome [7] | outcome [8] | Potency [9] | outcome [10] | Potency [11] | outcome [12]

CC(C)c1onc(-c2c(Cl)cccc2Cl)c1COc1ccc(/C=C/c2cccc(C(=O)O)c2)c(Cl)c1
inactive: Potency [14] | Potency [15] | Potency [5]
active: Potency [13] 2.47 µM

Cc1[nH]c(=O)c(C#N)cc1-c1ccc2nccn2c1
inactive: Potency [13] | outcome [1] | outcome [16] | Potency [17] | Potency [2] | outcome [3] | outcome [4] | Potency [5] | Potency [6] | outcome [7] | outcome [8] | Potency [9] | outcome [10] | Potency [11] | outcome [12] | Potency [18]

Cc1cn[nH]c1
inactive: outcome [1] | Potency [2] | outcome [3] | outcome [4] | Potency [5] | Potency [6] | outcome [7] | outcome [8] | Potency [9] | outcome [10] | Potency [11] | outcome [12]

Cc1ccc(N(CC2=NCCN2)c2cccc(O)c2)cc1
inactive: outcome [1] | Potency [2] | outcome [3] | outcome [4] | Potency [5] | Potency [6] | outcome [7] | outcome [8] | Potency [9] | outcome [10] | Potency [18]

NCCCC(N)(C(=O)O)C(F)F (stereo unspecified)
inactive: outcome [1] | Potency [2] | outcome [3] | outcome [4] | Potency [5] | Potency [6] | outcome [7] | outcome [8] | Potency [9] | outcome [10] | Potency [11] | outcome [12]

CCN(CC)CCCC(C)Nc1ccnc2cc(Cl)ccc12 (stereo unspecified)
inactive: Potency [13] | outcome [1] | outcome [16] | Potency [17] | Potency [2] | outcome [3] | activity change, negative = inhibition [5] 34% [at 8.44 µM] | Potency [6] | outcome [8] | Potency [9] | outcome [10] | Potency [18] | Potency [19]

N[C@@H]1CONC1=O
inactive: outcome [1] | Potency [2] | outcome [3] | outcome [4] | Potency [5] | Potency [6] | outcome [7] | outcome [8] | Potency [9] | outcome [10] | Potency [11] | outcome [12]

O=NN(CCCl)C(=O)NCCCl
inactive: outcome [1] | Potency [2] | outcome [3] | outcome [4] | Potency [5] | Potency [6] | outcome [7] | outcome [8] | Potency [9] | outcome [10] | Potency [11] | outcome [12]

CCCC(CCC)C(=O)O
inactive: outcome [1] | Potency [2] | outcome [3] | outcome [4] | Potency [5] | Potency [6] | outcome [7] | outcome [8] | Potency [9] | outcome [10] | Potency [11] | outcome [12]
